# KCNH2 WT inh = blocks the wildtype human KCNH2 potassium channel. Q12809. U2OS, BacMam KCNH2, thallium flux FluxOr; stronger effect = lower value. activity change, % at 1.84 µM. actives 0.37% (n = 340,000). AID 720551;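 active = maximum activity change below -70%; inconclusive = maximum activity change between -70% and -50%; inactive = maximum activity change above -50%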; also: % is scaled to controls: 0 for no effect and ±100 for the full control effect
# Target sequence (Q12809 whole entry, looked up): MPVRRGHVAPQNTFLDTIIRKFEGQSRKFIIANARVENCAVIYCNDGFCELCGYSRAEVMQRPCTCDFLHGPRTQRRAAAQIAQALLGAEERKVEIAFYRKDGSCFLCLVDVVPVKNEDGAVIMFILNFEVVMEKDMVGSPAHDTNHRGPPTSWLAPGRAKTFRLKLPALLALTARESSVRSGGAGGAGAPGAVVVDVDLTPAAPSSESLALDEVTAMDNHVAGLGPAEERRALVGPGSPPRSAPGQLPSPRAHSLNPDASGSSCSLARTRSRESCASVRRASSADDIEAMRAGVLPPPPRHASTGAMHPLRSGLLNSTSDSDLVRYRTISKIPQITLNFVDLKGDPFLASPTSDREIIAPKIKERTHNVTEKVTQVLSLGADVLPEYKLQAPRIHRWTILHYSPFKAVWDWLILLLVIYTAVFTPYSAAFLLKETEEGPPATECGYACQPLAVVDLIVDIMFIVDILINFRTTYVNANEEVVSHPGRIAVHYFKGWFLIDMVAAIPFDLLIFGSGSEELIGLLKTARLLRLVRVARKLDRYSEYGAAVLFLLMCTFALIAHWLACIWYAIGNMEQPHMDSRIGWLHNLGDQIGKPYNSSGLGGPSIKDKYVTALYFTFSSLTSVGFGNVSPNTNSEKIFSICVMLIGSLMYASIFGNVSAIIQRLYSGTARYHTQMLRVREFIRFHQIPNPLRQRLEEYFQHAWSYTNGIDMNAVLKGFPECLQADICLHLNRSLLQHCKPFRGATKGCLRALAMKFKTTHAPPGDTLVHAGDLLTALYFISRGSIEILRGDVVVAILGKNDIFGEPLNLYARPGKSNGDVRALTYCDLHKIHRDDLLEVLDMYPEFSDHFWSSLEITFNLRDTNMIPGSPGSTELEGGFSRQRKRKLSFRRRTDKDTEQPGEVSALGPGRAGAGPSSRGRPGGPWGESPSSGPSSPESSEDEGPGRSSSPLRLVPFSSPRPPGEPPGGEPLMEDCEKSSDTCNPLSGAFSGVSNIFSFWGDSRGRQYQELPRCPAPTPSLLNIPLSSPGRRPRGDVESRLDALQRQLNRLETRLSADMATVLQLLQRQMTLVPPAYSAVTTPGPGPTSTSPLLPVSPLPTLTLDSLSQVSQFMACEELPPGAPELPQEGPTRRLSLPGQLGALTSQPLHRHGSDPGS
#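 U2OS cells transduced with wild-type KCNH2 virus are loaded with FluxOr dye for 45 min, and thallium flux is measured in kinetic reads before and after stimulation buffer. Rate constants are normalized to DMSO controls.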
# CXXC DNA block = blocks binding of human MLL CXXC domain to DNA. MLL-CXXC / FITC-HOXA9 DNA fluorescence polarization. Potency, µM (doses to about 115 µM), without a hit: at the top dose activity change, negative = inhibition, usual class: inhibitors. actives 0.037% (n = 290,000). AID 2662; active = well fitted inhibition curve with a large enough effect in the polarisation, with a control signal flat, not every such curve was filed as active; inconclusive = small, poorly fitted or top-dose-only effect, or effect the other way, or a change in a side signal; inactive = no such curve, though single readings can be large or run the other way; the % refers to the polarisation; also: potency is read from the fitted curve at half-maximal effect
#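 Steps: dispense CXXC domain solution (7 uM) → pin compounds or unlabeled HOX-A9 DNA control → 5 min ambient → add FLSN-HOX-A9 solution (50 nM) → spin → 30 min ambient → fluorescence polarization. Tris pH 7.5/NaCl/DTT/BSA buffer.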
# Menin MLL FP FL = displaces fluorescein MLL peptide from human menin; Fluorescence polarization, fluorescein-MLL peptide displacement from menin; FP activity change, % at 61.4 µM; 290,000 tested, under 10 active; active = well fitted curve in the direction sought with a large enough effect in the polarisation, not every such curve was filed as active; inconclusive = small, poorly fitted or top-dose-only effect, or effect the other way, or a change in a side signal; inactive = no such curve, though single readings can be large or run the other way; the % refers to the polarisation; also: % of control where 0% means no effect
# Menin MLL FP TR = inhibitors of human menin-MLL interaction, mutant MLL peptide; Menin + Texas Red MLL mutant peptide, fluorescence polarization; Potency, µM (highest dose often 61.6 µM), for the others: at the highest dose FP activity change, negative = inhibition, most hits filed as inhibitors; actives 0.23% (n = 270,000); AID 1768; active = well fitted inhibition curve with a large enough effect in the polarisation, with a control signal flat, not every such curve was filed as active; inconclusive = small, poorly fitted or top-dose-only effect, or effect the other way, or a change in a side signal; inactive = no such curve, though single readings can be large or run the other way; the % refers to the polarisation; also: potency is read from the fitted curve at half-maximal effect; % of control where 0% means no effect
# KCNH2 3.1 inh = KCNH2 3.1 (human) potassium channel inhibition. AID 720553. U2OS KCNH2 3.1, thallium flux FluxOr; stronger effect = lower value. activity change, % (tested at about 1.8 µM). actives 0.95% (n = 340,000);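 active = maximum activity change below -70%; inconclusive = maximum activity change from -70% to -50%; inactive = maximum activity change above -50%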;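 also: thallium influx rate constant from kinetic fluorescence after stimulation buffer; % is scaled to controls: 0 for no effect and ±100 for the full control effect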
#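 Kinetic fluorescence (2 min after stimulation buffer) measures Tl+ influx through KCNH2 3.1 expressed by viral transduction in U2OS cells; the rate constant is normalized against DMSO controls serving as positive and negative references.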
# The depositor's hits bear a star; ? = inconclusive; / = no result shown; ! = not active in a repeat; [ ] = dose if it differs, or a comment. Sampled rows, rich in hits. Any-hit rate of the full collection: about 1.1%.
SMILES,KCNH2 WT inh,CXXC DNA block,Menin MLL FP FL,Menin MLL FP TR,KCNH2 3.1 inh
c1ccc(-c2cnn3c(-c4ccccc4)c(-c4ccccc4)nc3n2)cc1,-135*,?,?,0%,-89*
O=C(CSc1ccc2nnc(-c3ccccn3)n2n1)Nc1ccc(F)cc1F,22,?,5,6%,-5
COCCCNCCCCOc1ccc(OCc2ccccc2)cc1,47,-4%,-2,?,-77*
CO[C@@H]1COC(=O)C/C=C\[C@H](C)[C@H](OC)COC(=O)[C@H](C)NC(=O)C/C=C\[C@H]1C,/,/,-2[11.7 µM],10%[11.7 µM],/
CN(C)c1ccc(C(=O)NNC(=O)c2ccc(Cl)cc2)cc1,5,-3%,0,/,10
CCOc1ccc(NC(=O)CSc2nc(=O)n(CCCN3CCOCC3)c3c2CCC3)cc1,-12,/,/,/,4
CCOc1ccc(CN2CCN(Cc3cccc4nonc34)CC2CCO)cc1 (stereo not drawn),-77*,0%,-1,3%,-116*
Cc1ccc(NC(=O)c2nc[nH]c2C(=O)N2CCC(C)CC2)cc1,2,16%,5,/,-134*
COC(=O)[C@@]1(Cc2ccc(OC)cc2)[C@H]2c3cc(C(=O)N(C)C)n(Cc4ccc(OC)c(OC)c4)c3C[C@H]2CN1C(=O)c1ccccc1,/,/,0,-1%,/
Cc1ccc(CN2CCSCC2)cc1,-5,-2%,1,6%,10
CN1CCN(C(=O)C2=C[C@H](c3ccc4c(c3)OCO4)C[C@H](OCCCCO)O2)CC1,-1,/,/,/,-91*
O=C(CCc1nc(-c2ccccc2)no1)NCCc1ccccc1,-1,-3%,4,0%,-90*
CCCCC(=O)OCC(=O)[C@]1(O)Cc2c(O)c3c(c(O)c2[C@H](OC2CC(NC(=O)C(F)(F)F)C(O)C(C)O2)C1)C(=O)c1c(OC)cccc1C3=O (stereo partly drawn),/,-3%,-19,28µM*,/
Cc1ccc(S(=O)(=O)NCCC2=CCCCC2)cc1,-2,/,/,/,-6
CS(=O)(=O)Nc1cccc(-c2nccc(NCc3ccccc3)n2)c1,/,/,7,13%,/
Cc1cccc(NC(=O)COC(=O)c2ccccn2)c1,-17,8%,-2,1%,4
COc1ccc(NC(=O)c2c(C)noc2C(C)C)cc1S(=O)(=O)N1CCCCC1,8,/,/,/,13
COc1ccc(C(=O)NCC(=O)OCC(=O)Nc2sccc2C#N)cc1OC,/,0%,7,5%,2
CCC(=O)N1CCN(c2ccc(NC(=O)COc3ccc(C)cc3C)cc2)CC1,-7,-15%,1,-15%,27
CCN1CCN(c2ccc(S(=O)(=O)N3CCCCC3)cc2NC(=O)c2ccc(OC(F)F)cc2)CC1,-20,/,/,/,?
O=[N+]([O-])c1ccc(N2CCN(S(=O)(=O)c3ccccc3)CC2)cc1,-80*,5%,0,29%,-84*
CCn1cc(S(=O)(=O)CC(=O)Nc2cc(C)ccc2C)c2ccccc21,3,4%,4,-4%[11.7 µM],-118*
COc1cc(Cl)c(CN2CCC(CO)(CCOc3ccccc3)CC2)cc1OC,-74*,9%,-2,-2%,-94*
CCOC(=O)C1(CCOc2ccccc2)CCN(Cc2ccc(OC)c(O)c2)CC1,-77*,10%,-5,-23%,-112*
Cc1ccc(S(=O)(=O)NCc2ccc(C(=O)N3CCN(c4ccc([N+](=O)[O-])cc4)CC3)cc2)cc1,-29,1%,/,/,-96*
SMILES,KCNH2 WT inh,CXXC DNA block,Menin MLL FP FL,Menin MLL FP TR,KCNH2 3.1 inh
OC(COc1ccccc1Cl)CN1CCN(CC(O)COc2ccccc2Cl)CC1 (stereo not drawn),?,1%,3,?,-82*
Cc1ccc(OC2C(O)COC2/C=C/C#Cc2ccc(C(C)(C)C)cc2)cc1 (stereo not drawn),/,/,-5[11.7 µM],5%[11.7 µM],/
C=CCc1cc(OC)ccc1OCC(O)CN1CCN(c2ccc(OC)cc2)CC1 (stereo not drawn),60,-4%,-2,0%,-82*!
Cn1cnc(C(=O)NCc2ccc(CNC(=O)OC(C)(C)C)cc2)c1C(=O)NCc1ccc(CNC(=O)OC(C)(C)C)cc1,-3,/,/,/,-115*
CN(C)CCCN(C(=O)CCc1ccccc1)c1nc2ccc(F)cc2s1,25,7%,-4,-25%,-7
Cc1cnc2c(N)cc(C)c(C)c2c1,6,/,/,/,5
OCC1(Cc2ccccc2Cl)CCN(C/C=C/c2ccccc2)CC1,35,4%,5,-18%,-3
COc1ccc(-c2nn(-c3ccccc3)cc2/C=N/NC(=O)c2cccc(S(=O)(=O)Nc3ccccc3Cl)c2)cc1,-2,6%,-3,16µM*,-10
COc1ccc(CCCO[C@@H](Cn2ccnc2)c2ccc(OC)cc2)cc1,/,/,?,-24%[24.8 µM],/
CC1(C)NC(=O)N(CC(O)CN2C(=O)NC(C)(C)C2=O)C1=O,-1,1%,-1,1%,-5
COCC1=C2c3ccccc3[C@@H]3CNC(=O)C3(C(=O)OC)C[C@@H]2n2c(=O)n(-c3ccccc3)c(=O)n2C1 (stereo partly drawn),/,/,-1,8%,/
CC1(C)OCC([C@H](O)C2=CCCCC2=O)CO1,/,/,-1,1%,/
Cc1cnc(CNc2cc(-c3ccc(N(C)C)cc3)ncn2)cn1,/,/,6,-7%,/
O=C(NCCN1CCN(c2ccccc2)CC1)Nc1ccc(Cl)cc1,53,0%,5,5%,-3
Cc1ccc(CN2CCC(C(=O)c3ccc(F)cc3)CC2)cc1,6,/,/,/,-75*
CN(C)CCCN(C(=O)c1ccc2c(c1)CCCC2)c1nc2ccc(F)cc2s1,?,-3%,1,-19%,-72*
O=C(Cc1ccc([N+](=O)[O-])cc1)N1CCN(c2ccc([N+](=O)[O-])cc2)CC1,?,-18%,0,15%,-91*
CCC/C=C1\CCCOC(C(=O)NCc2ccccc2)(C(F)(F)F)C1 (stereo not drawn),/,/,-2,0%,/
O=C(N/N=C/c1ccc(N2CCOCC2)cc1)c1ccccc1OCCOc1ccccc1,-7,47%,?,-1%,-11
CN1CCN(c2ccc(NC(=S)NC(=O)c3cccc4c(Cl)cccc34)cc2)CC1,5,-11%,0,-7%,-91*
O=C(CSc1ccc(Cl)cc1)Nc1ccccc1N1CCN(C(=O)c2ccc(Cl)cc2)CC1,3,14%,9,1%,-41
CS(=O)(=O)N1CCC(C(=O)Nc2ccc(Cl)cc2Cl)CC1,-17,/,/,/,-71*
